{
  "source": "PubChem BioAssay (EPA / NIEHS)",
  "key": {"[1]": {"test": "CCTE_Padilla_ZF_Score.General: CCTE's 144 Hour Post-fertilization zebrafish Assay Score for General Malformation, Padilla Lab (AID 2284411)", "method_in_brief": "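Malformation, death and hatching were scored at 6 dpf by two blinded observers under a stereo microscope. Embryos were dosed singly from 6-8 hpf in sealed plates of 10% Hanks' at 26C and rinsed on 5 dpf; DMSO baseline.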"}, "[2]": {"test": "CCTE_Padilla_ZF_Score.Position: CCTE's 144 Hour Post-fertilization zebrafish Assay Score for Position, Padilla Lab (AID 2284409)", "method_in_brief": "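Wild-type zebrafish embryos (with chorions) exposed singly from 6–8 hpf in sealed wells of Hanks' solution at 26C, rinsed at 5 dpf. At 6 dpf, blinded assessors scored abnormal water-column position by brightfield stereomicroscopy, relative to DMSO.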"}, "[3]": {"test": "CCTE_Padilla_ZF_Score.Living: CCTE's 144 Hour Post-fertilization zebrafish Assay Score for Viability, Padilla Lab (AID 2284410)", "method_in_brief": "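Mortality at 6 dpf, judged as absent heartbeat or coagulation by two blinded observers, after sealed static exposure beginning at 6–8 hpf at 26C. Larvae were rinsed free of chemical at 5 dpf, and activity was fitted relative to DMSO.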"}, "[4]": {"test": "CCTE_Padilla_ZF_Score.Tail: CCTE's 144 Hour Post-fertilization zebrafish Assay Score for Tail Malformation, Padilla Lab (AID 2284414)", "method_in_brief": "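Tail malformations were scored at 6 dpf by two blinded assessors under a stereo microscope. Chorionated embryos had been exposed from 6-8 hpf in sealed wells of 10% Hanks' at 26 C, then rinsed free of chemical at 5 dpf.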"}, "[5]": {"test": "CCTE_Padilla_ZF_Score.Blood_pooling: CCTE's 144 Hour Post-fertilization zebrafish Assay Score for Blood Pooling, Padilla Lab (AID 2284415)", "method_in_brief": "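Blood pooling was scored at 6 dpf under a stereo microscope by two blinded assessors, fitted upward against DMSO. Single embryos were dosed at 6–8 hpf in 10% Hanks', kept sealed at 26C (14:10 h cycle) and rinsed at 5 dpf.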"}, "[6]": {"test": "CCTE_Padilla_ZF_Score.Any: CCTE's 144 Hour Post-fertilization zebrafish Assay Score for Any Mortality or Malformation, Padilla Lab (AID 2284416)", "method_in_brief": "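Wild-type zebrafish embryos with chorions, one per well in 10% Hanks' from 6–8 hpf, dosed in sealed plates at 26 C, 14:10 h light:dark; rinsed at 5 dpf; blinded scoring at 6 dpf for death or malformation, versus DMSO.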"}, "TTR (gene 7276)": {"test_system": "TTR (gene 7276)", "test": "CCTE_GLTED_hTTR_0.125uM: CCTE's human Transthyretin (hTTR) Inhibition Assay, with 0.125uM TTR, Great Lakes Toxicology and Ecology Division (GLTED) Lab (AID 2284431);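 further: hits lower the fluorescence signal relative to DMSO baseline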", "method_in_brief": "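TTR at 0.125uM incubated 2 h with test chemical; displacement of bound ANSA read by fluorescence (ex 380, em 475). Activity is signal loss versus DMSO baseline.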"}},
  "note": "Active and inactive are the calls of the source. How the source made its calls: active means hit-call score of the fitted dose curve at least 0.9, where 1 is the maximum; inactive means score below 0.9.",
  "data": [
    {"smiles": "CCCCC(CC)COP(=O)(Oc1ccccc1)Oc1ccccc1", "note": "(centres undefined)", "values": [
      {"measurement": "AC50", "setting": "[1]", "value": "3.23 µM (active)"}
    ]},
    {"smiles": "C=CC(=O)OCC(F)(F)C(F)F", "values": [
      {"measurement": "outcome", "setting": "[2]", "value": "inactive"},
      {"measurement": "AC50", "setting": "[3]", "value": "20.7 µM (active)"},
      {"measurement": "AC50", "setting": "[1]", "value": "7.91 µM (active)"},
      {"measurement": "outcome", "setting": "[4]", "value": "inactive"},
      {"measurement": "outcome", "setting": "[5]", "value": "inactive"},
      {"measurement": "AC50", "setting": "[6]", "value": "9.85 µM (active)"}
    ]},
    {"smiles": "O=S(=O)(c1ccc(O)cc1)c1ccc(O)cc1", "values": [
      {"measurement": "AC50", "setting": "TTR (gene 7276)", "value": "19.9 µM (active)"}
    ]},
    {"smiles": "O=S1(=O)OCC2C(CO1)C1(Cl)C(Cl)=C(Cl)C2(Cl)C1(Cl)Cl", "note": "(centres undefined)", "values": [
      {"measurement": "AC50", "setting": "[1]", "value": "0.165 µM (active)"}
    ]},
    {"smiles": "O=S(=O)(F)C(F)(F)C(F)(F)C(F)(F)C(F)(F)C(F)(F)C(F)(F)C(F)(F)C(F)(F)F", "values": [
      {"measurement": "outcome", "setting": "[2]", "value": "inactive"},
      {"measurement": "outcome", "setting": "[3]", "value": "inactive"},
      {"measurement": "outcome", "setting": "[1]", "value": "inactive"},
      {"measurement": "outcome", "setting": "[4]", "value": "inactive"},
      {"measurement": "outcome", "setting": "[5]", "value": "inactive"},
      {"measurement": "outcome", "setting": "[6]", "value": "inactive"}
    ]},
    {"smiles": "CC(C)(C)c1ccccc1OP(=O)(Oc1ccccc1)Oc1ccccc1", "values": [
      {"measurement": "AC50", "setting": "[1]", "value": "8.75 µM (active)"}
    ]},
    {"smiles": "O=C(O)C(F)(F)OC(F)(F)C(F)(F)OC(F)(F)F", "values": [
      {"measurement": "outcome", "setting": "[2]", "value": "inactive"},
      {"measurement": "outcome", "setting": "[3]", "value": "inactive"},
      {"measurement": "outcome", "setting": "[1]", "value": "inactive"},
      {"measurement": "outcome", "setting": "[4]", "value": "inactive"},
      {"measurement": "outcome", "setting": "[5]", "value": "inactive"},
      {"measurement": "outcome", "setting": "[6]", "value": "inactive"}
    ]},
    {"smiles": "COC(=O)C(F)(F)C(F)(F)OC(F)(C(F)(F)F)C(F)(F)OC(F)=C(F)F", "note": "(centres undefined)", "values": [
      {"measurement": "outcome", "setting": "[2]", "value": "inactive"},
      {"measurement": "outcome", "setting": "[3]", "value": "inactive"},
      {"measurement": "outcome", "setting": "[1]", "value": "inactive"},
      {"measurement": "outcome", "setting": "[4]", "value": "inactive"},
      {"measurement": "outcome", "setting": "[5]", "value": "inactive"},
      {"measurement": "outcome", "setting": "[6]", "value": "inactive"}
    ]},
    {"smiles": "O=c1ssc(Cl)c1Cl", "values": [
      {"measurement": "outcome", "setting": "[1]", "value": "inactive"},
      {"measurement": "AC50", "setting": "TTR (gene 7276)", "value": "0.578 µM (active)"}
    ]},
    {"smiles": "O=C(O)C(F)(OC(F)(F)C(F)(F)C(F)(F)F)C(F)(F)F", "note": "(centres undefined)", "values": [
      {"measurement": "outcome", "setting": "[2]", "value": "inactive"},
      {"measurement": "outcome", "setting": "[3]", "value": "inactive"},
      {"measurement": "outcome", "setting": "[1]", "value": "inactive"},
      {"measurement": "outcome", "setting": "[4]", "value": "inactive"},
      {"measurement": "outcome", "setting": "[5]", "value": "inactive"},
      {"measurement": "outcome", "setting": "[6]", "value": "inactive"}
    ]},
    {"smiles": "N#Cc1c(-c2ccc(Cl)cc2)[nH]c(C(F)(F)F)c1Br", "values": [
      {"measurement": "outcome", "setting": "[1]", "value": "inactive"}
    ]},
    {"smiles": "Cc1c([N+](=O)[O-])cc2c(c1[N+](=O)[O-])C(C)(C)CC2(C)C", "values": [
      {"measurement": "AC50", "setting": "[1]", "value": "2.8 µM (active)"}
    ]},
    {"smiles": "NC(=O)C(F)(F)C(F)(F)F", "values": [
      {"measurement": "outcome", "setting": "[2]", "value": "inactive"},
      {"measurement": "outcome", "setting": "[3]", "value": "inactive"},
      {"measurement": "outcome", "setting": "[1]", "value": "inactive"},
      {"measurement": "outcome", "setting": "[4]", "value": "inactive"},
      {"measurement": "outcome", "setting": "[5]", "value": "inactive"},
      {"measurement": "outcome", "setting": "[6]", "value": "inactive"}
    ]}
  ]
}
